In the first assay the test system is PAK2. Particulars: concentration: 1 μM,replicates: in singlicate; n = 1.
As for `CCn1c(-c2nonc2N)nc2c(C#CC(C)(C)O)nc(OCCN)cc21.Cl.Cl` [GSK902056], the “%Inh” value worked out at 36%.
On the same count and under the same terms, next, `COc1ccc(C[C@@H](CN)NC(=O)c2cc(Br)c(-c3ccnc4[nH]ccc34)s2)cc1.Cl.Cl` [GSK1389063]: 62%.
For `Cc1ccc2c(-c3ccncc3)c(-c3ccc(F)cc3)nn2c1.Cl` [GW461484], the “%Inh” value is listed as 30%.
On to `Cl.Cl.NC[C@H](Cc1ccc(C(F)(F)F)cc1)NC(=O)c1cc(Br)c(-c2ccnc3[nH]ccc23)s1` [GSK1487252], for which the “%Inh” value is recorded as 33%.
The same measure, in the same setting: the value for `O=C(NCCCN1CCOC1=O)c1cnc(NCc2cc(Cl)ccc2Cl)nc1NC1CCCC1` was 17%; that for `C=CC(=O)Nc1cc2c(Nc3ccc(F)c(Cl)c3)ncnc2cc1OCCCN1CCOCC1` [GW781483] was 14%; that for `NC(=O)c1cc(-c2ccccc2)cc2c(C3CCNCC3)c[nH]c12` [GSK301362] was 27%.
Still for that read-out and setting: the value for `C[C@@H]1CCN(C(=O)CC#N)C[C@@H]1N(C)c1ncnc2[nH]ccc12` was 0%; that for `Cc1occc1-c1nc(N)c(OC[C@@H](N)Cc2c[nH]c3ccccc23)cc1-c1cc2c(C)n[nH]c2cn1` [GSK1660450] was 86%.
Turning to `C[C@H]1Oc2cc(cnc2N)-c2c(nn(C)c2C#N)CN(C)C(=O)c2ccc(F)cc21`, the “%Inh” value came to 9%.
Same read-out and setting: next, `CN(C)CC(O)COc1ccc(Nc2nccc(-c3cnn4nc(N5CCOCC5)ccc34)n2)cc1` (stereo not drawn) [GW767488]: 34%; `CCN(CC)CCCCNc1ncc2cc(-c3c(Cl)cccc3Cl)c(NC(=O)NC(C)(C)C)nc2n1`: 2%; `Cl.Cl.NC[C@H](CC1CCCCC1)NC(=O)c1cc(Br)c(-c2ccnc3[nH]ccc23)s1` [GSK1581427]: 36%.
On the same count and under the same terms, next, `CN(C)CCOc1ccc(-c2cc(-c3c[nH]nc3-c3ccccn3)ccn2)cc1` [GW835314]: 0%; `CNC(=O)c1ccccc1Sc1ccc2c(/C=C/c3ccccn3)n[nH]c2c1`: 8%; `O=C(NCCNc1ccnc(NCc2ccc(F)cc2)n1)c1cc2ccccc2s1` [GSK1379944]: 20%.
On the same count and under the same terms, next, `Cc1cc2cn[nH]c2cc1-c1cccc2c(N)c(C(N)=O)nnc12`: 10%; `CC(C)N1C(=O)Cc2cc(Nc3ncc(C(F)(F)F)c(NCc4cccc(S(C)(=O)=O)c4)n3)ccc21`: 0%; `Cl.Oc1cc(-c2nc(-c3ccccc3)[nH]c2-c2ccncc2)ccc1Cl` [SB-386023]: 20%.
For `CC(C)Nc1cc(-c2ccc3c(N)n[nH]c3c2)nc(N)n1` [GSK2221681], the “%Inh” value came to 26%.
Regarding `Cc1ccc(-n2nc(C(C)(C)C)cc2NC(=O)Nc2ccc(OCCN3CCOCC3)c3ccccc23)cc1` [GW839464], the “%Inh” value is given as 0%.
Still for that read-out and setting: next, `C[C@@H](Oc1cc(-c2cnn(C3CCNCC3)c2)cnc1N)c1c(Cl)ccc(F)c1Cl`: 9%; `Cc1n[nH]c2ccc(-c3cc(OC[C@@H](N)Cc4ccccc4)cnc3-c3ccoc3)cc12.O=C(O)C(F)(F)F.O=C(O)C(F)(F)F` [GSK507358]: 40%; `CCN(CC)CCOc1ccc(Nc2ncc3cc(-c4c(Cl)cccc4Cl)c(=O)n(C)c3n2)cc1` [SB-601273]: 17%.
Take `Cl.Cl.Nc1nc(-c2ccc3c(N)n[nH]c3c2)cc(N2CCCC(NC(=O)c3ccccc3)C2)n1` (stereo not drawn) [GSK2286775]: the “%Inh” value stood at 1%.
Same read-out and setting: the value for `Cc1cc(C(=O)Nc2ccc(Oc3ccc4nc(NC(=O)C5CC5)cn4n3)cc2)nn1-c1ccccc1` was 0%; that for `Nc1nc(Nc2ccccc2)cc(-c2ccc3c(N)n[nH]c3c2)n1` [GSK2225749] was 9%.

In a further assay the test system is PAK3. The note with it: concentration: 1 μM,replicates: in singlicate; n = 1.
`CCn1c(-c2nonc2N)nc2c(C#CC(C)(C)O)nc(OCCN)cc21.Cl.Cl` [GSK902056]: the “%Inh” value came to 10%.
Same read-out and setting: the value for `COc1ccc(C[C@@H](CN)NC(=O)c2cc(Br)c(-c3ccnc4[nH]ccc34)s2)cc1.Cl.Cl` [GSK1389063] was 93.9%; that for `Cc1ccc2c(-c3ccncc3)c(-c3ccc(F)cc3)nn2c1.Cl` [GW461484] was 19%; that for `Cl.Cl.NC[C@H](Cc1ccc(C(F)(F)F)cc1)NC(=O)c1cc(Br)c(-c2ccnc3[nH]ccc23)s1` [GSK1487252] was 83%.
Take `O=C(NCCCN1CCOC1=O)c1cnc(NCc2cc(Cl)ccc2Cl)nc1NC1CCCC1`: the “%Inh” value worked out at 0%.
On the same count and under the same terms, next, `C=CC(=O)Nc1cc2c(Nc3ccc(F)c(Cl)c3)ncnc2cc1OCCCN1CCOCC1` [GW781483]: 0%; `NC(=O)c1cc(-c2ccccc2)cc2c(C3CCNCC3)c[nH]c12` [GSK301362]: 38%.
Still for that read-out and setting: the value for `C[C@@H]1CCN(C(=O)CC#N)C[C@@H]1N(C)c1ncnc2[nH]ccc12` was 1%; that for `Cc1occc1-c1nc(N)c(OC[C@@H](N)Cc2c[nH]c3ccccc23)cc1-c1cc2c(C)n[nH]c2cn1` [GSK1660450] was 75%.
Still for that read-out and setting: next, `C[C@H]1Oc2cc(cnc2N)-c2c(nn(C)c2C#N)CN(C)C(=O)c2ccc(F)cc21`: 36%; `CN(C)CC(O)COc1ccc(Nc2nccc(-c3cnn4nc(N5CCOCC5)ccc34)n2)cc1` (stereo not drawn) [GW767488]: 4%.
Consider `CCN(CC)CCCCNc1ncc2cc(-c3c(Cl)cccc3Cl)c(NC(=O)NC(C)(C)C)nc2n1`, for which the “%Inh” value is reported as 7%.
On the same count and under the same terms, the value for `Cl.Cl.NC[C@H](CC1CCCCC1)NC(=O)c1cc(Br)c(-c2ccnc3[nH]ccc23)s1` [GSK1581427] was 81%; that for `CN(C)CCOc1ccc(-c2cc(-c3c[nH]nc3-c3ccccn3)ccn2)cc1` [GW835314] was 24%.
On the same count and under the same terms, next, `CNC(=O)c1ccccc1Sc1ccc2c(/C=C/c3ccccn3)n[nH]c2c1`: 0%; `O=C(NCCNc1ccnc(NCc2ccc(F)cc2)n1)c1cc2ccccc2s1` [GSK1379944]: 0%; `Cc1cc2cn[nH]c2cc1-c1cccc2c(N)c(C(N)=O)nnc12`: 85%.
Still for that read-out and setting: the value for `CC(C)N1C(=O)Cc2cc(Nc3ncc(C(F)(F)F)c(NCc4cccc(S(C)(=O)=O)c4)n3)ccc21` was 19%; that for `Cl.Oc1cc(-c2nc(-c3ccccc3)[nH]c2-c2ccncc2)ccc1Cl` [SB-386023] was 0%.
Regarding `CC(C)Nc1cc(-c2ccc3c(N)n[nH]c3c2)nc(N)n1` [GSK2221681], the “%Inh” value is recorded as 0%.
Still for that read-out and setting: next, `Cc1ccc(-n2nc(C(C)(C)C)cc2NC(=O)Nc2ccc(OCCN3CCOCC3)c3ccccc23)cc1` [GW839464]: 35%; `C[C@@H](Oc1cc(-c2cnn(C3CCNCC3)c2)cnc1N)c1c(Cl)ccc(F)c1Cl`: 0%; `Cc1n[nH]c2ccc(-c3cc(OC[C@@H](N)Cc4ccccc4)cnc3-c3ccoc3)cc12.O=C(O)C(F)(F)F.O=C(O)C(F)(F)F` [GSK507358]: 27%.
The same measure, in the same setting: next, `CCN(CC)CCOc1ccc(Nc2ncc3cc(-c4c(Cl)cccc4Cl)c(=O)n(C)c3n2)cc1` [SB-601273]: 47%; `Cl.Cl.Nc1nc(-c2ccc3c(N)n[nH]c3c2)cc(N2CCCC(NC(=O)c3ccccc3)C2)n1` (stereo not drawn) [GSK2286775]: 0%; `Cc1cc(C(=O)Nc2ccc(Oc3ccc4nc(NC(=O)C5CC5)cn4n3)cc2)nn1-c1ccccc1`: 3%.
With `Nc1nc(Nc2ccccc2)cc(-c2ccc3c(N)n[nH]c3c2)n1` [GSK2225749], the “%Inh” value is 0%.

For the origin of these results see publication PMC5540273 (PLoS ONE, 2017).
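Also: KINOMEscan kinase panel screen.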
